# Laboratory results published in PubChem BioAssay AID686979 (National Center for Advancing Translational Sciences (NCATS), 2013).
# The whole screen tested about 420,000 compounds, of which about 50,000 (12%) were called active. Inconclusive results (about 26%) are left out. The sample as a whole holds a higher share of actives than the screen did. A number with no mark means an inactive call. Calls follow the shape of the dose curve; as a rule, active = well fitted inhibition curve with a large enough effect; inconclusive = small, poorly fitted or top-dose-only effect; inactive = flat fitted curve, though single readings scatter.
# Assay: qHTS for Inhibitors of human tyrosyl-DNA phosphodiesterase 1 (TDP1): qHTS in cells in presence of CPT; also: nearly all actives have a fitted effect of over 55% in size
# Settings: chicken DT40 Tdp1-/-;hTDP1 cells + 20 nM CPT, ATP luminescence, 48 h; series mostly up to 46.2 µM; activity change, negative = growth inhibition: at the top concentration
# Method in brief: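 Chicken DT40 Tdp1-/- cells complemented with human TDP1, 400 cells/well, exposed to compounds plus 20 nM camptothecin for at least 48 h at 37 C; viability read as ATP content by CellTiter-Glo luminescence.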
# % is scaled to controls: 0 for no effect and ±100 for the full control effect; potency is read from the fitted curve at half-maximal effect.
SMILES,"activity change, negative = growth inhibition",Potency
COC(=O)c1cccc(NC(=O)CSc2nc(C)cc(=O)[nH]2)c1,-4.36%,
O=C(CNC(=O)c1cccnc1)N/N=C/c1cc(Br)c(O)c(Br)c1,-5.42%,
O=C(c1ccc2c(c1)N(Cc1ccccc1)C(=O)c1ccccc1S2(=O)=O)N1CCC(Cc2ccccc2)CC1,,8.2 µM (active)
COc1ccc(NC(=O)CC2C(=O)OCC3CCCCN32)cc1Cl (stereo not given),3.07%,
COc1ccc2oc(=O)cc(CN3CCOCC3)c2c1,-16.2%,
Cc1c(C(=O)N2CCCc3ccccc32)oc2ccccc12,-15.4%,
CSc1nc(-c2ccc(F)cc2)nc2c1Cc1c(CO)cnc(C)c1O2,7.44%,
COCC1CCCN(Cc2ccc3c(c2)CN(C(=O)c2ccnn2C)CCO3)C1 (stereo not given),-3.58% [at 9.04 µM],
O=c1cc(CO)oc(CN2CCC(Cc3ccccc3)CC2)c1O,-6.74%,
COc1ccc(C(=O)N2CCC3(CCCN(C(c4ccccc4)c4ccccc4)C3)CC2)cc1,21%,
COc1ccc(CC(=O)Nc2nnc3n2CCS3)cc1OC,-12.5%,
CCCCn1c(N)c(N(CC(C)C)C(=O)CN(C)S(=O)(=O)c2ccc(F)cc2)c(=O)[nH]c1=O,12.9%,
Cc1ccc(NS(=O)(=O)c2ccc3c(c2)CC(=O)N3)cc1Cl,-1.76%,
CCC(Cc1ccccc1)NC(=O)C1CCCCC1 (stereo not given),-15.5%,
O=C(COC(=O)Cn1[nH]c(=O)c2ccccc2c1=O)Nc1ncc(Cl)cc1Cl,-1.54%,
O=S(=O)(NC1CC1)c1ccc(Cl)cc1,16.8%,
CCOc1cc(C(=O)O)ccc1OCCOc1ccccc1,11.7%,
Cc1c(C=O)c2ccccc2n1CC(=O)O,-0.794%,
CCCCCn1c(SCCC(C)C)nc2c1c(=O)[nH]c(=O)n2C,-24.4%,
COCCC(=O)N1CCC(Oc2ccc(C(=O)NCc3ccon3)cc2)CC1,4.81%,
Cc1cccn2c(=O)c(C(=O)NC(C)c3ccccc3)cnc12 (stereo not given),-4.93%,
COc1ccccc1CNC(=O)CNC(=O)c1cn(-c2ccccc2OC)c(=O)c2ccccc12,3.6%,
CN(C)C(=O)CCc1ccc2c3c([nH]c2c1)[C@]1(C)[C@@H](C(=O)N2CCOCC2)C[C@H](CC(=O)NCCc2ccccn2)C(=O)N1CC3,14.2%,
Cc1cccc(-c2nc(SCC(=O)Nc3cc(C)on3)c3c(=O)n(C)c(=O)n(C)c3n2)c1,9.94%,
Cc1ccc(C(=O)OCC(=O)NC2CCCCCCC2)cc1C,-4.81%,

SMILES,"activity change, negative = growth inhibition",Potency
O=C(c1ccc(N2CCCC2=O)cc1)N1CCN(c2ccc(C(F)(F)F)cc2[N+](=O)[O-])CC1,,3.66 µM (active)
CCc1cccc(CC)c1NC(=S)NCc1ccc2[nH]c(C)cc2c1,,23.1 µM (active)
CCOc1ccc(CCNC(=O)Cn2nc(CC)n3c(cc4sc(CC)cc43)c2=O)cc1OCC,,16.4 µM (active)
COc1ccc(-c2nnc(SCC(=O)c3ccco3)n2-c2ccccc2)cc1,3.76%,
O=C(NC1Cc2ccccc2C1)c1cc(COc2cccc(C(F)(F)F)c2)on1,-25.4%,
COc1cc(C(=O)NCCOC(=O)c2cccc(N(C)C)c2)cc(OC)c1OC,7.13%,
Cc1onc(-c2ccccc2)c1-c1nnc(COC(=O)c2ccc(N(C)C)cc2)o1,,20.6 µM (active)
CCOC(=O)C1CCc2nc3ccccc3c(=O)n21 (stereo not given),-5.68%,
CCCCN1CC(c2nc3ccccc3n2CCCCOc2ccc(C)cc2C)CC1=O (stereo not given),,7.31 µM (active)
Nc1nc(NC(=O)/C=C/c2ccccc2)nn1-c1ccccc1,-4.23%,
CC(C)c1ccc(Cc2nnc(NCCCO)[nH]c2=O)cc1,0.449%,
CC1(C(=O)NCc2ccccc2)CSCC(=O)N1CCCN1CCOCC1 (stereo not given),22.5%,
O=C(N/N=C/c1ccc(O)c2ccccc12)c1cccnc1,-13.9%,
COc1cccc(NC(=O)C(Sc2nnnn2C)c2ccccc2)c1 (stereo not given),-14.2%,
CN1CCN(C(=O)c2ccccc2NC(=O)COc2ccccc2Cl)CC1,-15.8%,
COc1ccc(-c2cc(C(F)(F)F)nc(S(C)(=O)=O)n2)cc1OC,,2.06 µM (active)
COc1ccc(-c2cc(C(=O)NC(Cc3c[nH]c4ccccc34)C(=O)O)c(C)o2)cc1OC (stereo not given),,29.1 µM (active)
O=[N+]([O-])c1cc(S(=O)(=O)N2CCCC2)ccc1NN=C1CCCC1,-19.3%,
CCn1c(CNC(=O)C23CC4CC(CC(C4)C2)C3)nnc1SCC(=O)Nc1ccc(OC)cc1,-21.9%,
C[C@@H]1CN([C@H](C)CO)C(=O)CCCn2nncc2CO[C@@H]1CN(C)S(=O)(=O)c1cccc(C#N)c1,-19.4%,
Cc1ccc(/C=C(\C#N)C(=O)Nc2cccc3ncccc23)o1,,16.4 µM (active)
O=S(=O)(c1ccc(F)cc1)n1ccc(-c2cnc(-c3ccccc3)s2)n1,-7.25%,
Brc1cccc[n+]1Cc1cccc(C[n+]2ccccc2Br)c1,,12.6 µM (active)
O=C(CSc1ccccn1)N1CCN(S(=O)(=O)c2ccc(Cl)cc2)CC1,-6.31%,
Cc1ccc(Cn2c(=O)n(CCCC(=O)NCc3ccccc3Cl)c(=O)c3ccccc32)cc1,-13.5%,
